ChEMBL document CHEMBL1157539, “Thousands of chemical starting points for antimalarial lead identification” (Nature, 2010)

Key:
Type in all cases: functional
Plasmodium falciparum [1] = assay: GSK_TCMDC: Inhibition of Plasmodium falciparum 3D7 in whole red blood cells, using parasite LDH activity as an index of growth. Test compounds present at 2uM
Plasmodium falciparum [2] = assay: GSK_TCMDC: Inhibition of Plasmodium falciparum Dd2 in whole red blood cells, using parasite LDH activity as an index of growth. Test compounds present at 2uM
HepG2 = assay: GSK_TCMDC: Percent inhibition of human HepG2 cell line. Test compounds present at 10uM.

## Cl.c1ccc(CN2CCN(CCCCNc3c4ccccc4nc4ccccc34)CC2)cc1
Plasmodium falciparum [1]
  Inhibition: 100%
Plasmodium falciparum [2]
  Inhibition: 100%

## CC(=O)Nc1ncc(C(=O)Nc2cccc(-c3ccc(-c4nc5cc(C(F)(F)F)ccc5[nH]4)cc3)c2)s1
Plasmodium falciparum [1]
  Inhibition: 100%
Plasmodium falciparum [2]
  Inhibition: 94%
HepG2
  Inhibition: 83%

## COc1ccc(NS(=O)(=O)c2cccc(C(=O)Nc3ccc(C(F)(F)F)cc3)c2)cc1N1CCN(CC(C)C)CC1.O=C(O)C(F)(F)F
Plasmodium falciparum [1]
  Inhibition: 94%
Plasmodium falciparum [2]
  Inhibition: 4%
HepG2
  Inhibition: 5%

## Nc1ncc(-c2ccc(Br)cc2)c(N)n1
Plasmodium falciparum [1]
  Inhibition: 89%
Plasmodium falciparum [2]
  Inhibition: 0%

## CCCN1CCC2(CC1)NC(C(=O)NCCC(C)C)Cc1c2[nH]c2cc(Cl)ccc12 (configuration not stated)
Plasmodium falciparum [1]
  Inhibition: 86%
Plasmodium falciparum [2]
  Inhibition: 0%
HepG2
  Inhibition: 13%

## CCOc1ncccc1CN1CCC(N2CCc3cc(NC(=O)c4cc(C)on4)ccc32)C1 (configuration not stated)
Plasmodium falciparum [1]
  Inhibition: 89%
Plasmodium falciparum [2]
  Inhibition: 96%
HepG2
  Inhibition: 0%

## CCNc1cc(C(=O)N[C@@H](Cc2ccccc2)[C@H](O)CN[C@H](C)C(C)(C)C)cc(N2CCCCS2(=O)=O)c1.Cl
Plasmodium falciparum [1]
  Inhibition: 95%
Plasmodium falciparum [2]
  Inhibition: 41%
HepG2
  Inhibition: 4%

## CN(C)Cc1ccc(-c2cccc(NC(=O)c3ccc(Cl)cc3)c2)cc1.O=C(O)C(F)(F)F
Plasmodium falciparum [1]
  Inhibition: 94%
Plasmodium falciparum [2]
  Inhibition: 13%
HepG2
  Inhibition: 24%

## CN1CCN(CC(=O)Nc2cccc(-c3cccc(-c4nc5cc(C(F)(F)F)ccc5[nH]4)c3)c2)CC1
Plasmodium falciparum [1]
  Inhibition: 100%
Plasmodium falciparum [2]
  Inhibition: 98%
HepG2
  Inhibition: 26%

## COc1ccc2nccc([C@@H](O)CN3CCC(NCc4ccc5c(n4)NC(=O)CS5)C(F)C3)c2c1.Cl (some centres not stated)
Plasmodium falciparum [1]
  Inhibition: 89%
Plasmodium falciparum [2]
  Inhibition: 88%
HepG2
  Inhibition: 5%

## COc1c(C2CCN(CCCCNC(=O)c3ccc(-c4ccc(Cl)cc4)c(OCCN(C)C)c3)CC2)ccc2c1CCCC2
Plasmodium falciparum [1]
  Inhibition: 100%
Plasmodium falciparum [2]
  Inhibition: 86%
HepG2
  Inhibition: 100%

## Cc1c(CNCCCNc2nc3cscc3[nH]2)sc(C(F)F)c1Br.Cl
Plasmodium falciparum [1]
  Inhibition: 99%
Plasmodium falciparum [2]
  Inhibition: 11%
HepG2
  Inhibition: 1%

## CCOc1ccc(S(=O)(=O)N(C)c2ccc(OCC(=O)Nc3nccs3)cc2)cc1
Plasmodium falciparum [1]
  Inhibition: 95%
Plasmodium falciparum [2]
  Inhibition: 4%
HepG2
  Inhibition: 8%

## COc1ccc(NC(=O)C2CCN(CCCCCNC(=O)/C=C/c3ccc(Cl)c(Cl)c3)CC2)cc1
Plasmodium falciparum [1]
  Inhibition: 98%
Plasmodium falciparum [2]
  Inhibition: 0%
HepG2
  Inhibition: 26%

## CC(C)(C)c1ccc(NC(=O)c2cccc(CN3CCCN(Cc4cccc(Cl)c4)CC3)c2)cc1.O=C(O)C(F)(F)F
Plasmodium falciparum [1]
  Inhibition: 85%
Plasmodium falciparum [2]
  Inhibition: 30%
HepG2
  Inhibition: 61%

## CCCOc1cc(OCCC)cc(-c2cc(=O)c3ccccc3[nH]2)c1
Plasmodium falciparum [1]
  Inhibition: 99%
Plasmodium falciparum [2]
  Inhibition: 96%
HepG2
  Inhibition: 33%

## COc1ccc2nccc([C@@H](O)CN3CCC(NCc4ccc5c(c4)N(C)C(=O)CO5)CC3)c2c1.O=C(O)C(=O)O
Plasmodium falciparum [1]
  Inhibition: 100%
Plasmodium falciparum [2]
  Inhibition: 95%
HepG2
  Inhibition: 0%

## Cc1c(Cl)cccc1N=C(S)NN=Cc1ccccn1
Plasmodium falciparum [1]
  Inhibition: 99%
Plasmodium falciparum [2]
  Inhibition: 85%
HepG2
  Inhibition: 58%

## CCc1cc2c3c(N)nc(N)nc3ccc2n1C(C)CC (configuration not stated)
Plasmodium falciparum [1]
  Inhibition: 100%
Plasmodium falciparum [2]
  Inhibition: 99%
HepG2
  Inhibition: 73%

## CCN(CC)CCOc1ccc(C(O)(C#CC(O)(c2ccc(C)cc2)c2ccc(OCCN(CC)CC)cc2)c2ccc(C)cc2)cc1 (configuration not stated)
Plasmodium falciparum [1]
  Inhibition: 97%
Plasmodium falciparum [2]
  Inhibition: 98%
HepG2
  Inhibition: 94%

## O=C(Nc1cccc(C(F)(F)F)c1)Nc1ccc(F)c([N+](=O)[O-])c1
Plasmodium falciparum [1]
  Inhibition: 100%
Plasmodium falciparum [2]
  Inhibition: 100%
HepG2
  Inhibition: 43%

## COc1ccc2c(NN=Cc3ccc(F)cc3)ccnc2c1
Plasmodium falciparum [1]
  Inhibition: 100%
Plasmodium falciparum [2]
  Inhibition: 99%
HepG2
  Inhibition: 14%

## COc1ccc(-c2cccc(NC(=O)c3cccs3)c2)cc1CN1CCCN(C)CC1.O=C(O)C(F)(F)F
Plasmodium falciparum [1]
  Inhibition: 100%
Plasmodium falciparum [2]
  Inhibition: 30%
HepG2
  Inhibition: 17%

## CC1(C)CCCN(Cc2c(O)ccc3c(O)c(-c4nc5ccccc5s4)c(=N)oc23)C1
Plasmodium falciparum [1]
  Inhibition: 100%
Plasmodium falciparum [2]
  Inhibition: 100%
HepG2
  Inhibition: 20%

## COc1ccc2ccccc2c1CNCC1CCN(CC2CCCCC2)CC1.O=C(O)C(F)(F)F
Plasmodium falciparum [1]
  Inhibition: 98%
Plasmodium falciparum [2]
  Inhibition: 27%
HepG2
  Inhibition: 23%

## Fc1ccc2[nH]c(-c3ccc(-c4ccc(CN5CCN(c6cnccn6)CC5)cc4)s3)nc2c1.O=C(O)C(F)(F)F
Plasmodium falciparum [1]
  Inhibition: 99%
Plasmodium falciparum [2]
  Inhibition: 98%
HepG2
  Inhibition: 45%

## Oc1ccc2[nH]cc(C3CCN(CCCNCc4ccc(-c5ccccc5)cc4)CC3)c2c1
Plasmodium falciparum [1]
  Inhibition: 100%
Plasmodium falciparum [2]
  Inhibition: 0%
HepG2
  Inhibition: 22%

## Oc1ccc(CCNCc2ccc(OCc3ccccc3)c(OCc3ccccc3)c2)cc1
Plasmodium falciparum [1]
  Inhibition: 88%
Plasmodium falciparum [2]
  Inhibition: 9%
HepG2
  Inhibition: 31%
